From PubChem BioAssay (EPA / NIEHS)
Results filed as inconclusive are left out. The source made the active and inactive calls. How the source made its calls, unless noted: active means hit-call score of the fitted dose curve at least 0.9, where 1 is the maximum; inactive means score below 0.9.

Tests used:
[1] = target: human RAR-related Orphan Receptor beta (RORb), RORB (gene 6096) (UniProt Q92753); assay: ATG_RORb_TRANS: Attagene TRANS-FACTORIAL HepG2 Assay for human RAR-related Orphan Receptor beta (RORb) (AID 2283010; active means hit-call score of the fitted dose curve at least 0.9, where 1 is the maximum)
human RAR-related Orphan Receptor beta (RORb), RORB (gene 6096), sequence (Q92753 whole entry, looked up, the tested form may be a part): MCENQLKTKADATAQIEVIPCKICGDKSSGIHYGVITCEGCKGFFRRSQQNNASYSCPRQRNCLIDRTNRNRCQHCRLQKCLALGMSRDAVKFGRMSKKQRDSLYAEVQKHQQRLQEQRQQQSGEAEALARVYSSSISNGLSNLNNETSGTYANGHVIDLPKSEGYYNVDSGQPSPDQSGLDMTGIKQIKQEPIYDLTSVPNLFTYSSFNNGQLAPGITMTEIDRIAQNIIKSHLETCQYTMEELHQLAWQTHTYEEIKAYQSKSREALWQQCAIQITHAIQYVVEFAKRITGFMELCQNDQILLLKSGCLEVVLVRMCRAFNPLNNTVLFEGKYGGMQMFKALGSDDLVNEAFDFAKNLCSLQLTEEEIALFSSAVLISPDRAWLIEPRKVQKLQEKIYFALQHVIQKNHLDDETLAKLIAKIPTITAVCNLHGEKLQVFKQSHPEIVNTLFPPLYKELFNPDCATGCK
In short: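 Read-out is reporter mRNA induction, quantified by RT-PCR with fluorescent capillary electrophoresis, 24 h post-dose in transiently transfected HepG2 expressing exogenous NR-Gal4 chimera. Activity fitted upward versus DMSO.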

[2] = target: human RAR-related Orphan Receptor gamma (RORg), RORC (gene 6097) (UniProt P51449); assay: ATG_RORg_TRANS: Attagene TRANS-FACTORIAL HepG2 Assay for human RAR-related Orphan Receptor gamma (RORg) (AID 2283011; active means hit-call score of the fitted dose curve at least 0.9, where 1 is the maximum)
human RAR-related Orphan Receptor gamma (RORg), RORC (gene 6097), sequence (P51449 whole entry, looked up, the tested form may be a part): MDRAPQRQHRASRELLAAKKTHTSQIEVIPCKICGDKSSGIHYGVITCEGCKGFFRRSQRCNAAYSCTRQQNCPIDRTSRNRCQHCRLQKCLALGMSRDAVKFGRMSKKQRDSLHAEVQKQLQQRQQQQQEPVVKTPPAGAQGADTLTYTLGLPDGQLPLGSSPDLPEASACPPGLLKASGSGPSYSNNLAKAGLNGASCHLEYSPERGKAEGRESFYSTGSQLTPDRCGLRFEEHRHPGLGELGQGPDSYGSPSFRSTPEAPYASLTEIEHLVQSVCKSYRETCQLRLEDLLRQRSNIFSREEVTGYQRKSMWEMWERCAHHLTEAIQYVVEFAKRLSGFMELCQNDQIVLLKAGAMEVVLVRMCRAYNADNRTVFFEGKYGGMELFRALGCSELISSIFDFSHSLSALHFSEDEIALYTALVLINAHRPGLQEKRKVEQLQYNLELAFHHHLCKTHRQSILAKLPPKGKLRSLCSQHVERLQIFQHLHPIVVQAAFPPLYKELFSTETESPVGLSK
In short: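 HepG2 cells transiently transfected with GAL4-UAS reporter units and chimeric RORg-Gal4 construct; after 24 h chemical exposure, reporter mRNA measured by RT-PCR with fluorescent capillary electrophoresis, gain of signal fitted against DMSO.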

[3] = target: human Retinoid X Receptor beta (RXRb), RXRB (gene 6257) (UniProt P28702); assay: ATG_RXRb_TRANS: Attagene TRANS-FACTORIAL HepG2 Assay for human Retinoid X Receptor beta (RXRb) (AID 2283013; active means hit-call score of the fitted dose curve at least 0.9, where 1 is the maximum)
human Retinoid X Receptor beta (RXRb), RXRB (gene 6257), sequence (P28702 whole entry, looked up, the tested form may be a part): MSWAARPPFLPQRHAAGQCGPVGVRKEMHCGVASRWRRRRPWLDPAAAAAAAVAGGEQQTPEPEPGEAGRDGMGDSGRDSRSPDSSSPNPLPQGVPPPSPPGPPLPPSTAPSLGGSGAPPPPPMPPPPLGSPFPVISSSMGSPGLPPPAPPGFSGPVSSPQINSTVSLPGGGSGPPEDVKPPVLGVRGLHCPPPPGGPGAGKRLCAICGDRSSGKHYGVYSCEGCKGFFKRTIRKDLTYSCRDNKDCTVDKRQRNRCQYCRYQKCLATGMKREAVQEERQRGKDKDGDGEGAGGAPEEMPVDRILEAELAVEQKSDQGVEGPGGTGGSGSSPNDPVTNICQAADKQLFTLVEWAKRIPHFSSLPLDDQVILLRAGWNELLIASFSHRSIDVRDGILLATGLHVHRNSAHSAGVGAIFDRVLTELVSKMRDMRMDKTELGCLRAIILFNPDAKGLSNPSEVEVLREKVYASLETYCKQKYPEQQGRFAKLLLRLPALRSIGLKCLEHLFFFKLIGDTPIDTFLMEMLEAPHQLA
In short: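 Readout is reporter transcript induction after 24 h dosing. It is measured by RT-PCR of total RNA followed by fluorescent capillary electrophoresis. HepG2 liver cells carry transfected multiple reporter units driven by an exogenous RXRb-Gal4 fusion; activity is relative to DMSO.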

[4] = target: Retinoic acid receptor RXR-alpha (Homo sapiens) (UniProt P19793); assay: ATG_RXRa_TRANS: Attagene TRANS-FACTORIAL HepG2 Assay for human Retinoid X Receptor alpha (RXRa) (AID 2283012; active means hit-call score of the fitted dose curve at least 0.9, where 1 is the maximum)
Retinoic acid receptor RXR-alpha (Homo sapiens), sequence (P19793 whole entry, looked up, the tested form may be a part): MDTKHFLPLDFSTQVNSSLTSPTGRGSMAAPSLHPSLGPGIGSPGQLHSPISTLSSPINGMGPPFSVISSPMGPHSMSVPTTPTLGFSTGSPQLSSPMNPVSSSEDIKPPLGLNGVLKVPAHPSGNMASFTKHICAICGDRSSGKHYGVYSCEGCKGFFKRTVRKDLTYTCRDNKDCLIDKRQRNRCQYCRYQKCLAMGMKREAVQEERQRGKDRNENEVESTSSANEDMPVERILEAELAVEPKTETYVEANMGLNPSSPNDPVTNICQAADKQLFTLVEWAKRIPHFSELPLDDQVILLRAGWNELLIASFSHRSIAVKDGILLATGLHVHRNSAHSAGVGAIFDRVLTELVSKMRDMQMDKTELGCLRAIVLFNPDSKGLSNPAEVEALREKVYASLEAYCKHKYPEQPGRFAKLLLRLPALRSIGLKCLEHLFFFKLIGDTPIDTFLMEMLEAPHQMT
In short: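 TRANS format reporting activity of exogenous RXRa-Gal4 chimera in transiently transfected HepG2, 24 h exposure. Reporter transcripts quantified by RT-PCR with capillary electrophoresis, with gain of signal scored relative to DMSO.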

[5] = read-out: E-selectin (Homo sapiens) (UniProt P16581); assay: BSK_3C_Eselectin: BioMAP Diversity Plus: 3C Assay for Eselectin Biomarker Activity (AID 2283015); conditions: primary human endothelial cells (HUVEC); actives raise or lower the signal;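 further: cell surface E-selectin protein quantified by ELISA 24 h after dosing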
In short: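 Primary human umbilical vein endothelial cells (3C system), read 24 h after compound addition; E-selectin measured by ELISA. Bidirectional curve fitting against DMSO baseline; cytotoxicity by parallel SRB total-protein staining.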

[6] = read-out: Interleukin-1 alpha (IL1a), IL1A (gene 3552); assay: BSK_BE3C_IL1a: BioMAP Diversity Plus: BE3C Assay for Interleukin-1 alpha (IL1a) Biomarker Activity (AID 2283016); conditions: primary human bronchial epithelial cells; actives raise or lower the signal
In short: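 IL-1a measured by ELISA after 24 h treatment of human primary bronchial epithelial cells, with gain or loss of signal fitted versus DMSO. Parallel cultures stained with SRB gauge overt cytotoxicity.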

[7] = read-out: Monocyte Chemoattractant Protein-1 (MCP1), CCL2 (gene 6347); assay: BSK_3C_MCP1: BioMAP Diversity Plus: 3C Assay for Monocyte Chemoattractant Protein-1 (MCP1) Biomarker Activity (AID 2283017); conditions: primary human endothelial cells (HUVEC); actives raise or lower the signal
In short: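 Human umbilical vein endothelial cells (3C system) exposed to chemicals for 24 h; MCP-1 quantified by ELISA against the DMSO baseline with bidirectional fitting, and parallel SRB staining used to assess cytotoxicity.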

[8] = read-out: Monocyte Chemoattractant Protein-1 (MCP1), CCL2 (gene 6347); assay: BSK_4H_MCP1: BioMAP Diversity Plus: 4H Assay for Monocyte Chemoattractant Protein-1 (MCP1) Biomarker Activity (AID 2283018); conditions: primary human endothelial cells (HUVEC); actives raise or lower the signal
In short: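 ELISA of MCP-1 (CCL2) 24 h after chemical dosing of HUVEC in the BioMAP 4H system. Gain or loss versus DMSO fitted; parallel SRB staining (560 nm) tracked overt cytotoxicity.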

[9] = read-out: Human Leukocyte Antigen - DR isotype (HLADR), HLA-DRA (gene 3122); assay: BSK_3C_HLADR: BioMAP Diversity Plus: 3C Assay for Human Leukocyte Antigen - DR isotype (HLADR) Biomarker Activity (AID 2283019); conditions: primary human endothelial cells (HUVEC); actives raise or lower the signal
In short: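 HUVEC monoculture, HLA-DR measured by ELISA 24 h after chemical dosing. Fitted bidirectionally against DMSO baseline; parallel SRB staining assessed cytotoxicity, with 3C proliferation read by SRB at 48 h.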

[10] = read-out: Interleukin-8 (IL8), CXCL8 (gene 3576); assay: BSK_3C_IL8: BioMAP Diversity Plus: 3C Assay for Interleukin-8 (IL8) Biomarker Activity (AID 2283020); conditions: primary human endothelial cells (HUVEC); actives raise or lower the signal
In short: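 IL-8 was measured by ELISA in HUVEC cultures 24 h after chemical dosing, with gain or loss of signal fitted relative to DMSO. Parallel SRB total-protein staining tracked overt cytotoxicity.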

[11] = read-out: Monokine induced gamma interferon (MIG), CXCL9 (gene 4283); assay: BSK_3C_MIG: BioMAP Diversity Plus: 3C Assay for Monokine induced gamma interferon (MIG) Biomarker Activity (AID 2283021); conditions: primary human endothelial cells (HUVEC); actives raise or lower the signal
In short: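 ELISA measurement of MIG in human umbilical vein endothelial cells 24 h after treatment. Cytotoxicity tracked by SRB staining in parallel cultures; gain or loss of signal fitted relative to DMSO.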

[12] = BSK_3C_SRB: Viability Assessment in the BioMAP Diversity Plus: 3C Assay (AID 2283023); conditions: primary human endothelial cells (HUVEC);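 further: fitted both ways against DMSO so a hit may be signal rise or drop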
In short: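 Human umbilical vein endothelial cells in the 3C system, treated 24 h. Total protein measured by 0.1% sulforhodamine B staining after 10% TCA fixation, read at 560 nm; bidirectional fit versus DMSO.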

[13] = read-out: Matrix Metallopeptidase 1 (MMP1), MMP1 (gene 4312); assay: BSK_BE3C_MMP1: BioMAP Diversity Plus: BE3C Assay for Matrix Metallopeptidase 1 (MMP1) Biomarker Activity (AID 2283024); conditions: primary human bronchial epithelial cells; actives raise or lower the signal
In short: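 ELISA measurement of MMP-1 after 24 h compound exposure of primary human bronchial epithelial cells. Changes in either direction fitted relative to DMSO; parallel SRB staining checked overt cytotoxicity.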

[14] = BSK_3C_Vis: BioMAP Diversity Plus: 3C Assay for Morphology Visualization (AID 2283025); conditions: primary human endothelial cells (HUVEC);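 further: fitted both ways so gain or loss versus DMSO counts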
In short: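 Light-microscopy visualization of HUVEC cultures at 24 h post-treatment, with DMSO as baseline for bidirectional fitting.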

[15] = read-out: Pselectin, SELP (gene 6403); assay: BSK_4H_Pselectin: BioMAP Diversity Plus: 4H Assay for Pselectin Biomarker Activity (AID 2283026); conditions: primary human endothelial cells (HUVEC); actives raise or lower the signal
In short: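 ELISA of surface P-selectin on HUVEC, 24 h after dosing, with parallel SRB staining (0.1% after 10% TCA fixation, 560 nm) for overt cytotoxicity. Activity fitted in both directions relative to DMSO.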

[16] = BSK_4H_SRB: Viability Assessment in the BioMAP Diversity Plus: 4H Assay (AID 2283027); conditions: primary human endothelial cells (HUVEC);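 further: cells exposed to compound for 24 h before staining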
In short: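 Cytotoxicity read-out in primary human endothelial cells: after 24 h compound exposure, cells were TCA-fixed (10%), stained with 0.1% SRB and absorbance taken at 560 nm. Values fitted in both directions relative to DMSO.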

[17] = BSK_BE3C_SRB: Viability Assessment in the BioMAP Diversity Plus: BE3C Assay (AID 2283028); conditions: primary human bronchial epithelial cells
In short: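 Human bronchial epithelial primary cells in confluent culture, 24 h after chemical dosing; total protein by 0.1% SRB staining after 10% TCA fixation, read at 560 nm. Bidirectional fitting versus DMSO baseline.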

[18] = read-out: Thrombomodulin, THBD (gene 7056); assay: BSK_3C_Thrombomodulin: BioMAP Diversity Plus: 3C Assay for Thrombomodulin Biomarker Activity (AID 2283029); conditions: primary human endothelial cells (HUVEC); actives raise or lower the signal
In short: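 ELISA measurement of thrombomodulin on HUVEC surface 24 h after chemical dosing; activity fitted in both directions relative to DMSO vehicle.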

[19] = target: human Thyroid Receptor alpha (THRa1), THRA (gene 7067) (UniProt P10827); assay: ATG_THRa1_TRANS: Attagene TRANS-FACTORIAL HepG2 Assay for human Thyroid Receptor alpha (THRa1) (AID 2283014; active means hit-call score of the fitted dose curve at least 0.9, where 1 is the maximum)
human Thyroid Receptor alpha (THRa1), THRA (gene 7067), sequence (P10827 whole entry, looked up, the tested form may be a part): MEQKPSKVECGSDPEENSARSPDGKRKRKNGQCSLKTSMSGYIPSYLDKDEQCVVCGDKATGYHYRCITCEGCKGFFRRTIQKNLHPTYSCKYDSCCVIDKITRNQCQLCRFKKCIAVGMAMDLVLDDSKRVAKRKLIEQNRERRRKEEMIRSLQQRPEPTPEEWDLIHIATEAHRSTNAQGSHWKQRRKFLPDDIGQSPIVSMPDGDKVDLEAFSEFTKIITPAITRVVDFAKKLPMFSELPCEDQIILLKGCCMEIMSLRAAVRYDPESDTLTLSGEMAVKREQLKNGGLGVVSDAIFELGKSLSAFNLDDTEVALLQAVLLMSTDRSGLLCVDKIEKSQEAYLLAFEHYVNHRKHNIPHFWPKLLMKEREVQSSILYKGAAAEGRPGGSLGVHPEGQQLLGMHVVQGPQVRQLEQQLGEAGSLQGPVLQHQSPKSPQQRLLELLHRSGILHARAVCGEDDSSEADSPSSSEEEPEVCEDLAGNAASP
In short: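 HepG2 cells transiently transfected with chimeric NR-Gal4 and GAL4-UAS reporter units, dosed 24 h. Reporter mRNA quantified by RT-PCR, fluorescent labeling, HpaI digestion and capillary electrophoresis; gain-of-signal fit versus DMSO.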

[20] = target: human Vitamin D Receptor (VDR), VDR (gene 7421) (UniProt P11473); assay: ATG_VDR_TRANS: Attagene TRANS-FACTORIAL HepG2 Assay for human Vitamin D Receptor (VDR) (AID 2283022; active means hit-call score of the fitted dose curve at least 0.9, where 1 is the maximum)
human Vitamin D Receptor (VDR), VDR (gene 7421), sequence (P11473 whole entry, looked up, the tested form may be a part): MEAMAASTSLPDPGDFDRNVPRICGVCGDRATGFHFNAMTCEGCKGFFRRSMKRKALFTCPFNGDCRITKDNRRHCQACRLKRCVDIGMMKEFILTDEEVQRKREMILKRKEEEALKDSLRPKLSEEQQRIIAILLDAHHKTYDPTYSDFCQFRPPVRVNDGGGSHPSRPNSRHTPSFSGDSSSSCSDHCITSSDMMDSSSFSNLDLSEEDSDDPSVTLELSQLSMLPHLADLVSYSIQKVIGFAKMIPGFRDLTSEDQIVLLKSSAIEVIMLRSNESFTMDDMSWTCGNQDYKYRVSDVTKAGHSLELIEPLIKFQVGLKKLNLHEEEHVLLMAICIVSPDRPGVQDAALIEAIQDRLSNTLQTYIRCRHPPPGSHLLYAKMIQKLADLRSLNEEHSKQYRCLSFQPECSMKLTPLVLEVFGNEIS
In short: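 HepG2 cells were transiently transfected with GAL4-UAS reporter units and a chimeric VDR-Gal4 construct, then dosed for 24 hours. Reporter mRNA was quantified by RT-PCR, fluorescent labeling, HpaI digestion and capillary electrophoresis; gain of signal analysed vs DMSO.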

Measured: AC50

E-selectin (Homo sapiens), sequence (P16581 whole entry, looked up): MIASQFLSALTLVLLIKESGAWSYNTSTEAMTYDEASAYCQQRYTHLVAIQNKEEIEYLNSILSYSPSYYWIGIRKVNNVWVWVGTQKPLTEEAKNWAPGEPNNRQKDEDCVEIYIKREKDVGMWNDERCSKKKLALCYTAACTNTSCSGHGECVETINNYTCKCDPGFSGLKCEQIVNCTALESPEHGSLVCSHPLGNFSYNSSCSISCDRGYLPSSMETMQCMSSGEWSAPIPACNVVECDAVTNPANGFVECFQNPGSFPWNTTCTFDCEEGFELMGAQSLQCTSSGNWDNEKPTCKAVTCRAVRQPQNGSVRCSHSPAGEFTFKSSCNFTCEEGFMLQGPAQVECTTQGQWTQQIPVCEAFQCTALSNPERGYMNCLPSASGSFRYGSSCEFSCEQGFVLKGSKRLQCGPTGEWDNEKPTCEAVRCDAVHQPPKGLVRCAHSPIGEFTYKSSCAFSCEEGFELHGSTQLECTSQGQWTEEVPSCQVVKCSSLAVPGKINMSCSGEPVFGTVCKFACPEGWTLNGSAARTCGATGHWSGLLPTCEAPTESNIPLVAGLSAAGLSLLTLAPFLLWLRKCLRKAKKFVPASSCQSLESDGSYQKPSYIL

CC12CCC(CC1)C(C)(C)O2
inactive: [1] | [2] | [3]

CCOC(=O)/C=C\C(=O)OCC
active: [9] 32.5 µM
not listed: [3] | [19] | [20]
inactive: all other assays above

CCN1CN(CC)CN(CC)C1
active: [9] 20 µM | [13] 0.112 µM
not listed: [3] | [19] | [20]
inactive: all other assays above

COC(Cc1ccccc1)OC
inactive: [1] | [2] | [19] | [20]

CC(C)C(=O)OCCOc1ccccc1
inactive: [1] | [2] | [20]

CCCCCC(=O)OCC
inactive: [1] | [4] | [3]

CCCC(C)C(=O)OCC (configuration not stated)
not listed: [3] | [14] | [18] | [19] | [20]
inactive: all other assays above

C=C[C@@]1(C)CC(=O)[C@]2(O)[C@@]3(C)[C@@H](O)CCC(C)(C)[C@@H]3[C@H](O)[C@H](OC(C)=O)[C@@]2(C)O1
active: [4] 26.9 µM | [3] 3.64 µM | [19] 33.4 µM
inactive: [1] | [20]

O=C(O)c1cc(O)c2ccccc2c1O
inactive: [1] | [4] | [3] | [19]

CCCCCCOC(=O)CCCCC(=O)OCCCCCC
active: [3] 54.2 µM
not listed: [2] | [18]
inactive: all other assays above

CC(=O)c1ccc(S(=O)(=O)NC(=O)NC2CCCCC2)cc1
inactive: [1] | [2] | [20]

C=CC(=O)O[C@H]1C[C@@H]2CC[C@@]1(C)C2(C)C
inactive: [1] | [4] | [3] | [19] | [20]

CO[Si](CCCS)(OC)OC
inactive: [1] | [4] | [3] | [19]

CC(C)(CO)C(O)C(=O)NCCCO (configuration not stated)
inactive: [1] | [2] | [4] | [20]

CC(=O)OC1CCCCC1
inactive: [1] | [2] | [4] | [20]

N#CC1(N)CCCCC1
inactive: [1] | [4] | [3]
